HepG2 tox: qHTS for Inhibitors of TGF-b: Cytotox Counterscreen. HepG2 CAGA-GFP viability, ATP luminescence, 18 h. AID 588856, 2011. hit rate 0.76% among 410,000. Potency, µM (top dose mostly 46.1 µM), for inactives: at the top dose activity change, negative = cytotoxicity, usual class: cytotoxic; also: potency is read from the fitted curve at half-maximal effect
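CellTiter-Glo luminescence gave cytotoxicity after 18 hours at 37 degrees C. The cells were HepG2 CAGA-GFP in 1% FBS DMEM, stimulated with 500 pg/mL TGF-beta after compound addition. %Activity was normalised to no-cell wells (complete cell-killing) and DMSO (no toxicity), and curves were fitted and classified.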
IL1B secr inh: qHTS for Inhibitors of Inflammasome Signaling: IL-1-beta AlphaLISA Primary Screen | THP-1 LPS/ATP IL-1B secretion, AlphaLISA, 16 h; active compounds read low | hit rate 4.7% among 360,000 | activity change, % at 57.5 µM | AID 743279, 2014; in the data active = activity change below about -50%; inconclusive = mostly about -30% to -49%; also: % is scaled to controls: 0 for no effect and ±100 for the full control effect
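THP-1 cells pretreated 1 hr with compounds (up to 57.5 uM final), then stimulated with LPS (250 ng/mL final) plus ATP (1.25 mM final); secreted IL-1B measured by AlphaLISA after 16 hr, decreased signal indicating inhibition.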
TGFb SMAD3 inh: qHTS for Inhibitors of TGF-b | HepG2 CAGA-GFP TGF-b/SMAD3 reporter, GFP fluorescence, 18 h; TGF-beta stimulated, 500 pg/mL final | Potency, µM (titrated, usually from 46.1 µM), inactives show top-dose activity, negative = inhibition, most hits filed as inhibitors | hit rate 1.2% among 410,000 | AID 588855, 2011; also: potency is read from the fitted curve at half-maximal effect; % is scaled to controls: 0 for no effect and ±100 for the full control effect; nearly all actives have a fitted effect of over 65% in size
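Read-out: total well GFP (ex488/em500-530) summed from mean per-cell fluorescence. Cells: HEPG2 CAGA-GFP, 1% FBS DMEM, 18 h at 37 degrees C with 500 pg/mL final TGF-beta. Unstimulated wells served as the full-inhibition control; stimulated DMSO wells = 0%.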
TDP1 cell CPT: qHTS for Inhibitors of human tyrosyl-DNA phosphodiesterase 1 (TDP1): qHTS in cells in presence of CPT; hit rate 12% among 420,000; AID 686979, 2013; Potency, µM (highest dose often 46.2 µM), without a hit: top-dose activity change, negative = growth inhibition, actives largely listed as inhibitors; chicken DT40 Tdp1-/-;hTDP1 cells + 20 nM CPT, ATP luminescence, 48 h; also: potency is read from the fitted curve at half-maximal effect; % is scaled to controls: 0 for no effect and ±100 for the full control effect; nearly all actives have a fitted effect of over 55% in size
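Chicken DT40 Tdp1-/- cells complemented with human TDP1, 400 cells/well, exposed to compounds plus 20 nM camptothecin for at least 48 h at 37 C; viability read as ATP content by CellTiter-Glo luminescence.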
TDP1 cell noCPT: qHTS for Inhibitors of human tyrosyl-DNA phosphodiesterase 1 (TDP1): qHTS in cells in absence of CPT; DT40 Tdp1-/- hTDP1 cells, no CPT, ATP luminescence, 48 h; hit rate 15% among 420,000; AID 686978, 2013; Potency, µM (series often up to 46.2 µM), inactives show at the top dose activity change, negative = growth inhibition, hits mostly inhibitors; also: potency is read from the fitted curve at half-maximal effect; % is scaled to controls: 0 for no effect and ±100 for the full control effect; nearly all actives have a fitted effect of over 55% in size
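DT40 Tdp1-/-;hTDP1 cells, no CPT (DMSO vehicle only), 400 cells/well; compounds pin-transferred; ≥48 hr, 37 °C; CellTiter-Glo 30 min RT dark, luminescence read.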
TDP1 block: qHTS Assay for Inhibitors of Tyrosyl-DNA Phosphodiesterase (TDP1); hit rate 0.28% among 350,000; Potency, µM (titrated, usually from 130 µM), for inactives: top-dose activity change, negative = inhibition, actives largely listed as inhibitors; recombinant TDP1, AlphaScreen DNA substrate cleavage; also: potency is read from the fitted curve at half-maximal effect; % is scaled to controls: 0 for no effect and ±100 for the full control effect; nearly all actives have a fitted effect of over 40% in size
Target sequence (Q9NUW8 whole entry, looked up): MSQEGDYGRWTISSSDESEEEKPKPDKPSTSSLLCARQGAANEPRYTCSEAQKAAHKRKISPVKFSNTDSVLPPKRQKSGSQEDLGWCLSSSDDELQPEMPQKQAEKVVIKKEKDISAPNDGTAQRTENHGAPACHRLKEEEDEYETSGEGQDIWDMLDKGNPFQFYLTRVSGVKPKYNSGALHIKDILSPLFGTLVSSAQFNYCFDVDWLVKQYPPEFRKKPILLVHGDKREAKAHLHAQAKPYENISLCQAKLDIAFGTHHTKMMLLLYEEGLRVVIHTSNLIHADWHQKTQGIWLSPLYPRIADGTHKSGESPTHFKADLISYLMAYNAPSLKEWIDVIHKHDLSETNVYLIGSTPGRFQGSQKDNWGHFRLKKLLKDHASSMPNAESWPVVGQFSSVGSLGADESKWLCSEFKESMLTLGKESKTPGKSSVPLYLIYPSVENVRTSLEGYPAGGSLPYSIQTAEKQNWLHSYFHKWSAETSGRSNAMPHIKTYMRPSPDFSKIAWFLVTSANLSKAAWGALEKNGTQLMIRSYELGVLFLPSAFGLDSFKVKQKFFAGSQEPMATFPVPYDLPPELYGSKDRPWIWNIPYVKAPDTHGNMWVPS
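Signal: AlphaScreen proximity between streptavidin donor and anti-FITC acceptor beads on intact substrate. Reaction: Tdp1 1 nM, substrate 15 nM final, 5 min RT after 15 min compound preincubation.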
The depositor's hits bear a star; ? = inconclusive; nt = no result given; [ ] = remark or other dose. Sampled rows, rich in hits. Any-hit rate of the full collection: about 18%. Unless noted, calls follow the shape of the dose curve; as a rule, active = well fitted curve in the direction sought with a large enough effect; inconclusive = small, poorly fitted or top-dose-only effect, or another doubt; inactive = no such curve, though single readings can be large; an effect the other way counts as inactive or inconclusive.

SMILES | HepG2 tox | IL1B secr inh | TGFb SMAD3 inh | TDP1 cell CPT | TDP1 cell noCPT | TDP1 block
Cc1ccccc1NC(=O)Cc1nc(COC(=O)c2ccc(S(C)(=O)=O)c([N+](=O)[O-])c2)cs1 | -79% | -102* | 13µM* | 2.9µM* | 3.7µM* | 0%[56.1 µM]
CCOC(=O)[C@]12CCCC=C1N(Cc1ccc3c(c1)OCO3)C(=O)[C@H](CC(=O)NCCc1ccccc1OC)C2 | nt | ? | nt | ? | 16µM* | nt
CC(Oc1ccc(-c2ccccc2)c(F)c1)c1ccn(S(=O)(=O)c2ccc(Cl)cc2)n1 (configuration not stated) | -23% | -1 | -16% | 15µM* | ? | -3%
COc1cc2nc(N3CCN(C)CC3)nc(NC(C)C)c2cc1OC | nt | nt | nt | ? | 18µM* | nt
Cc1ccc(NC(=O)c2ccc(C)cc2)cc1 | -19% | -2 | ? | 4% | -7% | -3%
O=C(Nc1ccccc1F)C1CCN(S(=O)(=O)c2cccc3nonc23)CC1 | 0% | -18 | 1% | -14% | -14% | 10%
CN1CCC(NC(=S)Nc2cccc([N+](=O)[O-])c2)CC1 | -1% | 4 | 15% | ? | -28% | -8%
CCOc1ccc(CCN2C(=S)N([C@@H](Cc3ccc(O)cc3)CN3CCC[C@@H]3CN3C(=S)NC[C@@H]3Cc3ccccc3)C[C@@H]2Cc2ccccc2)cc1 | -29% | -18 | -22% | ? | ? | nt
COc1ccc(C2CC2/C(=N/O)c2ccccc2)cc1 (configuration not stated) | 24% | ? | 19% | 23µM* | 18µM* | 6%
O=C(NCC(c1ccc(Cl)cc1)N1CCCCC1)c1ccc(F)cc1 (configuration not stated) | -18% | nt | -2% | 13µM* | 13µM* | 6%
OCCOCCn1c(C(CO)Nc2nc(-c3cccc(Br)c3)cs2)nc2ccccc21 (configuration not stated) | -51% | -23 | ? | ? | 18µM* | nt
CCc1cccc(NC(=O)Cn2c(-c3ccc(F)cc3)cc(C(C)=O)c2C)c1 | -61% | nt | -32% | 13µM* | 16µM* | 1%
CN(C)CC(C)(O)c1ccc2c(c1)CN(C(=O)c1ccc(-n3cccn3)cc1)CCO2 (configuration not stated) | nt | nt | nt | 5%[9.04 µM] | 0% | nt
CCOC(=O)c1c(NC(=O)c2ccc(S(=O)(=O)N3CCOCC3)cc2)sc2c1CCN(C)C2 | -39% | -4 | 5% | -26% | ? | 8%
Oc1c(C(c2ccc(Cl)cc2)N2CCCC2)cc(Cl)c2cccnc12 (configuration not stated) | 6% | 104 | 4% | 4.1µM* | 5.2µM* | 9%
Cn1c(=O)c2c(nc(SCc3nc(N)nc(N4CCCCC4)n3)n2C)n(C)c1=O | 18% | 0 | 2% | 21µM* | 23µM* | -3%
CCCn1nc(NC(=O)c2cccs2)c2cc3ccccc3nc21 | -13% | -2 | -32% | ? | ? | nt
COc1cccc(CC(=O)OCC(=O)NCC(=O)Nc2cccc(C)c2C)c1 | -1% | 0 | 5% | -9% | -5% | 0%
Cc1ccccc1CNC(=O)CCS(=O)(=O)c1cc2c3c(c1)CCN3C(=O)CC2 | 2% | nt | 14% | -1% | -7% | nt
N#CCCN(C(=O)COC(=O)CCc1c[nH]c2ccccc12)c1ccc(F)cc1 | -22% | 12 | 6% | ? | -13% | -4%
Cc1ccc2c(c1)-c1c(ssc1=S)C(C)(C)N2C(=O)CSc1nncn1C | -28% | -10 | -27% | ? | ? | 12%
CC(C)(C)OC(=O)NC(Cc1ccccc1)C(O)c1ccco1 (configuration not stated) | -5% | nt | ? | nt | nt | 4%
Cc1nc(C)c(C(=O)N2CCc3c(cnc(C)c3CNC(=O)c3cncs3)C2)s1 | nt | nt | nt | 16%[9.04 µM] | -9% | nt
OCCOCCn1c(C(CO)Nc2nc(-c3ccccc3Br)cs2)nc2ccccc21 (configuration not stated) | 5% | 7 | -2% | ? | -22% | nt
Cc1ccc(NC(=O)CN2C(=O)N/C(=C/c3cc(C)n(-c4cccc(C(=O)O)c4)c3C)C2=O)cc1 | 0% | -15 | 3% | 2% | -2% | nt
SMILES | HepG2 tox | IL1B secr inh | TGFb SMAD3 inh | TDP1 cell CPT | TDP1 cell noCPT | TDP1 block
CC1=C(C(=O)N2CCOCC2)CC(CC(=O)NC2CCCCC2)C(=O)N1Cc1ccc(C(C)(C)C)cc1 (configuration not stated) | -56% | -13 | -12% | ? | 21µM* | nt
CCC(=O)N1CCc2cc(CNS(=O)(=O)c3ccc(Cl)s3)ccc21 | -30% | nt | ? | ? | 16µM* | 0%
CN(Cc1ccco1)C(=O)C1CCCN(c2ncnc3c2nc2n3CCCCC2)C1 (configuration not stated) | 2% | 38 | -4% | ? | ? | 5%
Cn1c(=O)c2cc(C(=O)NCCCN3CCN(c4cccc(Cl)c4)CC3)sc2c2ccccc21 | -28% | nt | -13% | ? | 2.9µM* | 2%
O=C(CN(C(=O)CNC(=O)c1ccco1)c1cccc(F)c1)NC1CCCCC1 | 4% | -1 | -10% | -9% | -8% | nt
c1ccc2c(c1)ncn2-c1cncnc1 | 4% | 6 | -2% | -14% | -4% | nt
Cc1cc(NC(=O)c2cccc(S(=O)(=O)N(C)C)c2)n(-c2ccccn2)n1 | 3% | -9 | 13% | 15µM* | 23µM* | 5%
O=C(c1ccc(CS(=O)(=O)c2c(Cl)cccc2Cl)o1)N1CCCC1 | -22% | 4 | 3% | ? | -26% | -1%
CCOC(=O)c1c(NC(=O)Cc2cccs2)sc(C(=O)NC2CCCCC2)c1C | -6% | 13 | 1% | ? | 16µM* | 0%
COc1ccccc1-c1nn2c(-c3ccco3)nnc2s1 | 1% | -27 | 0% | ? | 18µM* | nt
CCCCCCCCN1C(=O)[C@H](CC(=O)NCCC(C)C)C[C@@]2(C(=O)OCC)CCCC=C12 | nt | ? | nt | 13µM* | 12µM* | nt
O=C(CSc1ccc(Cl)cc1)Nc1ccccc1N1CCN(C(=O)c2ccccc2)CC1 | 2% | -4 | 21% | 16µM* | 18µM* | 1%
Cc1ccc(C(=O)NCC(=O)OCc2c(F)cccc2Cl)s1 | -10% | -10 | 0% | 1% | 3% | -12%
Fc1ccc(NC(=S)NCCc2ccc(Cl)cc2)cc1 | -29% | 0 | ? | ? | 23µM* | 5%
COc1cccc(-c2ccc3ncnc(N(C)Cc4ccco4)c3c2)c1 | -28% | nt | ? | ? | ? | 5%

High-throughput results deposited in PubChem by National Center for Advancing Translational Sciences (NCATS).
